Twelve molecules from PubChem BioAssay can be followed below.

The assay relates to Human papillomavirus type 1a E7 protein (residues 1-88). As to the kind of experiment: HPV1a E7 small-molecule binders, primary screen, biochemical, small-molecule microarray, residues 1-88, 635 nm (AID 1129). As to conditions: small-molecule microarray binding, fluorescence 635 nm; higher = more signal.
Consider `C=CC[C@]1(C(=O)O)N=C(c2ccc(OCCCO)cc2)O[C@H]1c1ccccc1CN=[N+]=[N-]`, for which the composite z-score was -0.583. The figure for `C[N+](C)(C)CCCCNC(=O)[C@H]1C[C@H]2C(=O)N3CCC[C@H]3C(=O)N2[C@H]1c1ccc(O)cc1` is -0.0698; for `[N-]=[N+]=NCc1ccccc1[C@@H]1OC(c2ccc(OCCCO)cc2)=N[C@]1(Cc1ccccc1)C(=O)O` it is 0.445.

On to `CN(C)CCCN1C(=O)[C@@]2(c3ccc([N+](=O)[O-])cc3)CC(=O)N(C3CCCCC3)[C@@H]2c2ccc(CO)cc21`, for which the composite z-score was -1.05. On to `CCOC1=C2C(c3ccc(C)cc3)N(S(=O)(=O)c3ccc(C)cc3)CC2n2c(=O)n(-c3ccccc3)c(=O)n2C1` (configuration not stated), for which the composite z-score turned out to be 1.16.

`O=C1c2ccccc2[C@](Cc2ccccc2I)(C(=O)O)[C@H](c2ccc(CO)cc2)N1Cc1ccccc1C(F)(F)F`: the composite z-score worked out at 1.09. `CCCCCCCCCCC(O)C1C=CC2C(=O)N(c3ccccc3)C(=O)C2N1Nc1ccc([N+](=O)[O-])cc1` (configuration not stated) registered a composite z-score of 1.22. With `CCOC(=O)C1=CC[C@@H](c2cccc(Cl)c2)N(S(=O)(=O)c2ccc(C)cc2)[C@H]1c1ccc(C#N)cc1`, the composite z-score stood at 1.26. The molecule `CCCCCCC#C[Si](O[C@H](c1ccccc1)c1cn([C@H](C)c2ccccc2)nn1)(C(C)C)C(C)C` gave a composite z-score of 0.386.

Consider `O=C(NCC(F)(F)F)[C@@H]1c2ccccc2C(=O)N(Cc2ccccc2)[C@H]1c1ccc(CO)cc1`, for which the composite z-score is -1.3. To `O=C1OCC=C[C@H]2OC34C=CCN(c5ccc(Cl)cc5)C(=O)[C@H]3N(CCCO)C(=O)[C@@H]4[C@@H]12` (some centres not stated) belongs -0.799; to `CCOC(=O)N1C(c2ccc(OCCCO)cc2)=NC(C(=O)OC)N1C(=O)OCC` (configuration not stated), 1.2.
